14 molecules from PubChem BioAssay (NCI) can be followed below.

Compounds without any hit were thinned out: in the full panel of roughly 83,000, 20% have a hit.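 48-hour exposure, single concentration, 96-well plates; percent growth endpoint where 0 means no net growth. Active: below 10.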 Unmarked numbers belong to inactive results. Activity calls are given as the source filed them.

Test systems include T-47D breast; BT-549 breast; MDA-MB-435 melanoma; SW-620 colon; MCF7 breast; HCT-116 colon; HCC-2998 colon; KM12 colon.
Common to all, as to experiment: NCI-60 one-dose screen, 48 h (100 = growth as untreated, 0 = no growth, -100 = all killed)
Details in all cases: 10 µM unless noted

Consider `O=c1[nH]c(NCc2nnnn2-c2ccc(Br)cc2)nc2sc3c(c12)CCCC3`, for which the growth was 74.3% in the assay on T-47D breast; 104% in the assay with BT-549 breast; 97.4% in the assay on MDA-MB-435 melanoma; 93.7% in the assay on SW-620 colon; 92% in the assay with MCF7 breast; 81.2% in the assay on HCT-116 colon. Besides, the growth is 110% with HCC-2998 colon and 96.1% with KM12 colon.

For `O=C(Nc1ccccn1)[C@H](O)[C@@H](O)C(=O)N1CCOCC1`, the growth was 100% in the assay on T-47D breast; 114% in the assay with BT-549 breast; 111% in the assay with MDA-MB-435 melanoma; 110% in the assay on SW-620 colon; 110% with MCF7 breast; 99.3% with HCT-116 colon. Besides, the growth with HCC-2998 colon is 116%; in the assay with KM12 colon, 108%.

As to `O=C1NCC(=O)N(Cc2ccco2)[C@H]1Cc1ccccc1`, the growth was 88% in the assay on T-47D breast; 95.5% with BT-549 breast; 104% with MDA-MB-435 melanoma; 107% in the assay with SW-620 colon; 91.5% with MCF7 breast; 95.9% with HCT-116 colon. Moreover, the growth was 109% with HCC-2998 colon and 103% in the assay with KM12 colon.

As to `CC(C)(C)c1ccc(C(=O)Nc2sc3c(c2C(N)=O)CCC(=O)C3)cc1`, the growth in the assay with T-47D breast was -13.7% (active); in the assay on BT-549 breast, -10.3% (active); with MDA-MB-435 melanoma it was -45.2% (active); in the assay with SW-620 colon, -36.7% (active); with MCF7 breast it was 3.05% (active); with HCT-116 colon, -30.5% (active). Also, the growth in the assay with HCC-2998 colon is 17.1%; in the assay with KM12 colon it was -55.6% (active).

Consider `O=[N+]([O-])c1ccccc1C(O)Cc1ccc2ccccc2n1` (configuration not stated), for which the growth in the assay with T-47D breast was 88.6%; in the assay with BT-549 breast, 109%; with MDA-MB-435 melanoma, 103%; with SW-620 colon, 96.7%; in the assay on MCF7 breast it was 83.2%; in the assay with HCT-116 colon it was 93%. For the same molecule, the growth in the assay with HCC-2998 colon was 114%; in the assay with KM12 colon, 87.6%.

On to `O=C1Nc2ccc(Cl)cc2/C1=N/N=C/c1c[nH]c2ccccc12`, for which the growth with T-47D breast was 73.4%; with BT-549 breast it was 93.5%; in the assay with MDA-MB-435 melanoma it was 87%; in the assay on SW-620 colon it was 79.2%; in the assay on MCF7 breast, 71.1%; in the assay on HCT-116 colon, 75.6%. For the same molecule, the growth in the assay with HCC-2998 colon was 101%; in the assay with KM12 colon, 68.1%.

Take `C=C(C)[C@@H]1CC[C@@]2(C(=O)O)CC[C@]3(C)C(CCC4[C@@]5(C)CCC(OS(=O)(=O)c6ccccc6)C(C)(C)C5CC[C@]43C)C12` (some centres not stated): the growth in the assay with T-47D breast is 34.9%; in the assay with BT-549 breast, 58.9%; in the assay on MDA-MB-435 melanoma it was 59.4%; with SW-620 colon, 48.8%; with MCF7 breast, 50.6%; in the assay with HCT-116 colon it was 25.7%. Further, the growth is 33.9% in the assay on HCC-2998 colon and 31.4% in the assay on KM12 colon.

Turning to `COc1ccc(Cn2cnc3cc(C(=O)Nc4cccc5ccccc45)ccc32)c(OC)c1`, the growth in the assay with T-47D breast was 59.8% [30 µM]; in the assay with BT-549 breast, 30.8% [30 µM]; in the assay with MDA-MB-435 melanoma, -44.5% [30 µM] (active); with SW-620 colon, 22.7% [30 µM]; in the assay with MCF7 breast it was 11.8% [30 µM]; with HCT-116 colon, 10.3% [30 µM]. Besides, the growth with HCC-2998 colon was 6.79% [30 µM] (active); in the assay on KM12 colon, 2.44% [30 µM] (active).

`N#Cc1c(NC(=O)c2cccc(C(F)(F)F)c2)sc2c1CCC(=O)C2`: the growth in the assay with T-47D breast was -21.6% (active); in the assay with BT-549 breast it was -77.1% (active); with MDA-MB-435 melanoma it was -74.6% (active); in the assay with SW-620 colon, -66.2% (active); in the assay with MCF7 breast, 7.82% (active); in the assay with HCT-116 colon, -63.7% (active). The growth with HCC-2998 colon is 27.2%; with KM12 colon it was -21.3% (active).

Turning to `Cc1nc(Nc2ccc(NC(=S)Nc3ccccc3)cc2)nc2nc(Nc3ccc(S(=O)(=O)O)cc3)[nH]c(=O)c12`, the growth in the assay with T-47D breast was 87.3%; with BT-549 breast, 61%; in the assay on MDA-MB-435 melanoma, 105%; with SW-620 colon, 116%; in the assay with MCF7 breast, 102%; in the assay with HCT-116 colon it was 103%. For the same molecule, the figures for the growth in the assay with HCC-2998 colon and with KM12 colon were 118% and 120%, respectively.

With `COc1ccc2cc(-c3ccc(C(=O)NN)c(C)n3)ccc2c1`, the growth was 79.5% in the assay on T-47D breast; 88.9% with BT-549 breast; 99.9% in the assay on MDA-MB-435 melanoma; 107% in the assay with SW-620 colon; 90.4% with MCF7 breast; 93.7% with HCT-116 colon. The values for the growth in the assay with HCC-2998 colon and in the assay on KM12 colon were 99.6% and 103%, respectively.

For the molecule `CCNCCNc1cc(C2CCCC2)c(C#N)c2nc3ccccc3n12`, the growth in the assay on T-47D breast is 13.8%; with BT-549 breast, 9.57% (active); in the assay with MDA-MB-435 melanoma, 11.2%; in the assay with SW-620 colon it was 8.01% (active); with MCF7 breast it was 29.6%; in the assay on HCT-116 colon, 1.61% (active). Moreover, the figures for the growth in the assay with HCC-2998 colon and in the assay on KM12 colon were 32.7% and 35%, respectively.

As to `CNC1(C#N)CCN(Cc2ccccc2)CC1`, the growth in the assay on T-47D breast is 5.3% (active); in the assay with BT-549 breast it was 203%; in the assay on MDA-MB-435 melanoma it was 95.4%; in the assay with SW-620 colon, 105%; in the assay on MCF7 breast, 102%; with HCT-116 colon, 106%. Besides, the growth in the assay on HCC-2998 colon was 106%; with KM12 colon, 103%.

With `COc1cc(-c2ccc(-c3ccc(C(=N)N)nc3)s2)cc(OC)c1OC`, the growth is 66.2% in the assay with T-47D breast; 89.8% in the assay on BT-549 breast; 37.1% in the assay on MDA-MB-435 melanoma; 29.2% with SW-620 colon; -1.33% (active) with MCF7 breast; 0.952% (active) in the assay on HCT-116 colon. Besides, the growth with HCC-2998 colon was 12.1%; in the assay with KM12 colon, 49.1%.
